Assay results as given in paper PMC4336329 (PLoS ONE, 2015).
Hit rate of the full screen: of about 310,000 compounds, about 14,000 (4.5%) showed an effect of 50% or more. The effect is printed as a negative number. The full list was thinned out, with strong results kept by preference.

The compounds below were run against human ether-à-go-go-related gene (hERG) potassium channel (human, UniProt Q12809) (assay: primary screen, population patch clamp on CHO cells stably expressing hERG; higher = less effect of the substance).
Chain of human ether-à-go-go-related gene (hERG) potassium channel (Q12809 whole entry, looked up): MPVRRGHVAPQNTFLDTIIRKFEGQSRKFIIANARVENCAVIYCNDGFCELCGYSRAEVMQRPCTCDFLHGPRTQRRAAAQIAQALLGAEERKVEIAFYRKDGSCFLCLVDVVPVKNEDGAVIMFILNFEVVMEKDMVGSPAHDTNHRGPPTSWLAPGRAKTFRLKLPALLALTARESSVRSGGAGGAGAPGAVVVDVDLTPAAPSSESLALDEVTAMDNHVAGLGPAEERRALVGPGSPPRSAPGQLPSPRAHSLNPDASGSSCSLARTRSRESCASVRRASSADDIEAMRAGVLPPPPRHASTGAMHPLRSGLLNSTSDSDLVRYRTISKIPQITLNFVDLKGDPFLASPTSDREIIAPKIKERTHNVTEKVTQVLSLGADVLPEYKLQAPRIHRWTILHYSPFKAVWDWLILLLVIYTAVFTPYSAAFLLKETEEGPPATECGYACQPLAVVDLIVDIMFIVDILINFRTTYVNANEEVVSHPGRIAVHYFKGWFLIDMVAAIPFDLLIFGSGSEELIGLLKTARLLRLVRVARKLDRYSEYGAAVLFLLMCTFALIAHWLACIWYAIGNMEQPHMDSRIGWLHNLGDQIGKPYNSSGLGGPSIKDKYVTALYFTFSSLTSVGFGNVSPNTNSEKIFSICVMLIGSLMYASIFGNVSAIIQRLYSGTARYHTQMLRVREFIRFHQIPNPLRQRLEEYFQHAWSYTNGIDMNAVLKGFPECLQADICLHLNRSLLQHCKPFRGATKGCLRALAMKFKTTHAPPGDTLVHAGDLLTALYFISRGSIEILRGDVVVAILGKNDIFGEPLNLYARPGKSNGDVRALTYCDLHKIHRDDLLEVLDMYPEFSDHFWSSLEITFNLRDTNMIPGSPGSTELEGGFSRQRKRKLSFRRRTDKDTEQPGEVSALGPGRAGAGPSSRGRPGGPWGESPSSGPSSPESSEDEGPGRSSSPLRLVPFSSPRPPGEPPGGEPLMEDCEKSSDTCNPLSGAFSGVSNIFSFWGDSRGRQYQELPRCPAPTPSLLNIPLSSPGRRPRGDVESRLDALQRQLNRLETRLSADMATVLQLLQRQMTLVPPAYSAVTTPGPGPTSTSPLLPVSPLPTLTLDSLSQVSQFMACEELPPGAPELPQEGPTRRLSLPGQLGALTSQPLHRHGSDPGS
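Also: peak tail current of the secondary pulse compared with the same well before compound.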

SMILES	hERG current change (%, negative = inhibition) at 10uM [%]
OC(CN1CCOCC1)c1ccc(F)cc1 (stereo not drawn)	12.6
COc1cc(CNCc2ccccn2)ccc1OCc1ccc(Cl)cc1.Cl	-56.8
COc1ccccc1-n1c(SCC(=O)NC2CC2)nc2ccccc2c1=O	-23.1
CC(C)(C)n1cnc2cc(NCc3ccccc3O)ccc21	-10.1
COc1ccc(CC(=O)OC(C)C(=O)c2ccc(C)cc2)cc1 (stereo not drawn)	20.4
COc1cccc(SCC2(O)CCN(C(=O)c3ccc(Cl)cc3)CC2)c1	-69
CCOc1ccc(-n2cc(-c3ccccc3)c3c(=O)[nH]cnc32)cc1	17.2
O=C(Nc1cc(C(=O)N2CCN(c3ccccc3O)CC2)ccc1Cl)c1cccs1	-60.1
Cc1cc(C[n+]2cc(Br)ccc2N)c2ncccc2c1.[Br-]	-68
O=S(=O)(c1ccccc1)N(CC(O)COc1ccccc1)c1ccccc1 (stereo not drawn)	-26.6
CCOC(=O)c1sc(NC(=O)C(CC)Sc2nnc3c4ccccc4n(CC)c3n2)nc1C (stereo not drawn)	-59.4
C/C(=N\NC(=O)CCc1ccc(S(=O)(=O)N2CCOCC2)cc1)c1ccc(Br)cc1	6.98
CCOC(=O)c1ccc(NC(=S)N2CCCC(C)C2)cc1 (stereo not drawn)	-28.4
O=C(CN1CCN(Cc2ccccc2)CC1)N/N=C/C=C/c1ccccc1[N+](=O)[O-]	-74.2
C/C(CC(=O)Nc1ccc2c(c1)OCO2)=N\NC(=O)OC(C)(C)C	-5.1
COC(=O)C1=CN(CC2CCCO2)C=C(C(=O)OC)C1c1ccccc1C(F)(F)F (stereo not drawn)	8.49
Cc1c(CCOC(=O)c2ccc([N+](=O)[O-])cc2)sc[n+]1CC(=O)c1ccccc1.[Br-]	-63.7
Cc1cc(C)n(C(C)CC(=O)Nc2ccc(-c3ccno3)cc2)n1 (stereo not drawn)	1.47
C=CCN1C(=O)c2ccc(C(=O)N(C)CC(=O)Nc3c(C)cccc3C)cc2C1=O	15.4
CCN1CCN(Cc2nc3c(c(=O)[nH]c(=O)n3C)n2Cc2ccccc2Cl)CC1	14.8
O=C(NCc1ccco1)/C(=C\c1cccnc1)NC(=O)c1ccccc1F	-51.1
CNc1nc(NCCOC23CC4CC(CC(C4)C2)C3)nc(OCC(F)(F)F)n1	8.55

SMILES	hERG current change (%, negative = inhibition) at 10uM [%]
Cc1cc(C)nc(SCC(=O)Nc2ccc(S(=O)(=O)N3CCCCC3)cc2)n1	-61.3
CCOC(=O)N1CCC(NC(=O)CSCc2nc(-c3ccc(OC)c(OC)c3)oc2C)CC1	-2.5
Cc1ccccc1N(CC(=O)NC1CCCCC1)C(=O)c1csnn1	8.46
COc1cc(C=O)ccc1OCCOCCOc1ccc(Cl)cc1	-37.6
O=C(C1=C(O)C(=O)N(CC2CCCO2)C1c1ccc(Cl)cc1)c1ccco1 (stereo not drawn)	12.3
O=C1CCCc2c1cc(C(=O)NCCCN1CCOCC1)c(=O)n2-c1ccc(Cl)cc1	1.59
CCOC(=O)N1CCN(C(=O)CSc2nc3c([nH]c4ccccc43)c(=O)n2CC)CC1	-13.8
Cc1ccc(CN2CCN(Cc3ccc(-n4cccn4)cc3)CC2CCO)cc1 (stereo not drawn)	-78.1
COc1cccc(OCC(=O)N2CCC3(CC2)CC(=O)c2ccccc2O3)c1	-55.8
CC(C)(C)c1ccc(/C([O-])=C(/C(=S)NCc2ccco2)[n+]2ccccc2)cc1	6.63
CN(c1ccccc1)c1ccc(/C=C(\CCC(=O)O)c2nc3ccccc3s2)cc1[N+](=O)[O-]	44.6
CN(C)C=O.O=C(Nc1cccc(S(=O)(=O)NC2=NCCCCC2)c1)c1cc(-c2ccco2)nc2ccccc12	19.7
CCN(CCNC(=O)C1CCN(Cc2nc(-c3ccc(Cl)cc3)oc2C)CC1)c1ccccc1	-65.9
Nc1c2c(nc3ccc(Br)cc13)N(Cc1ccccc1)CC2	-43.5
Cc1cccc(N2CCN(C(=O)Cc3cn(C)c4ccccc34)CC2)c1C	-7.32
Cc1ccc(N2CC(O)(c3cccs3)[N+]3=C2CCCC3)cc1.[Br-] (stereo not drawn)	-32.3
Cn1nc(C(=O)Nc2nc3ccccc3[nH]2)c2ccccc2c1=O	-47.1
CC1(C)CC(=O)C=C(N2CCOCC2)C1	15.6
O=C(O)c1ccc(Br)cn1	9.73
CCN1CCN(CC(O)COCCOc2ccc(Br)cc2)CC1.Cl (stereo not drawn)	-12.3
CCOc1ccc2nc(SCC(=O)c3ccc(O)cc3O)sc2c1	14.5
CCOc1ccc(-n2cnnn2)cc1S(=O)(=O)NCc1ccccc1	-71

SMILES	hERG current change (%, negative = inhibition) at 10uM [%]
CCCCOc1ccc(/C=N/Nc2cc(N3CCOCC3)nc(C)n2)cc1	-30.5
CS(=O)(=O)N(CC(=O)NCc1ccc(Cl)cc1)C1CCCCC1	-26.1
O=C(OCC(=O)c1ccc[nH]1)c1ccc(Cl)nc1	-5.61
COc1ccc(N(CC(O)Cn2c3ccccc3c3ccccc32)S(=O)(=O)c2ccccc2)cc1 (stereo not drawn)	3.8
C[N+]1(CC(O)COCC2COc3ccccc3O2)CCOCC1.[I-] (stereo not drawn)	18.3
CCOc1ccccc1C(=O)NC(C)c1ccc(-n2ccnc2)cc1 (stereo not drawn)	-57.5
Cc1ccc(CNS(=O)(=O)c2ccc(F)c(F)c2)n1C	15.3
COc1cccc2c1OCC(CN1CCN(Cc3ccccc3F)C(CCO)C1)=C2 (stereo not drawn)	-19.3
CCCN1CCC(N(CCc2ccccc2)Cc2ccccc2)CC1	-72.2
O=C(OCCNc1ccc(C(F)(F)F)cc1[N+](=O)[O-])c1cc2ccccc2oc1=O	4.72
c1cc(C2CCN(Cc3nc(-c4ccc5c(c4)OCO5)no3)CC2)ccn1	-19.7
Cc1ccc(C(=O)N(Cc2cccs2)C2CCS(=O)(=O)C2)cc1 (stereo not drawn)	0.98
Cc1ccc2c(Cl)cc(Cl)c(OCC(=O)N3CCOCC3)c2n1	-8.28
Cc1cc(F)ccc1S(=O)(=O)NCC(c1cccnc1)N1CCc2ccccc21 (stereo not drawn)	-1.61
CCNC(=O)/C(=C\c1ccc2c(c1)OCO2)NC(=O)c1ccc(Br)cc1	-69.7
Cc1cc(F)ccc1NC(=O)CCCN(C)S(=O)(=O)c1ccc(F)cc1	-5.3
COCCNC(=O)CSc1nc2ccccc2c(=O)n1CCC(=O)N1CCN(c2ccccc2)CC1	-35
Cc1cc(N2CCCC2)nc2ccc(NC(=S)NCCCN3CCC(C)CC3)cc12	-29.6
CC(=O)Nc1ccc(CN2CCN(Cc3ccc(C)cc3)C(CCO)C2)cc1 (stereo not drawn)	-34.5
COc1ccc(CNCc2cc3c(C(C)(C)C)nn(-c4ccccc4)c3[nH]c2=O)cc1	-24
CCOC(=O)c1c(Nc2ccccc2)sc(/C=C2\C=Nc3ccccc32)c1O	0.585
Cc1nc(N2CCCCCC2)c2ccccc2n1.Cl	-51.5

SMILES	hERG current change (%, negative = inhibition) at 10uM [%]
N/C(=N\O)c1ccccc1-n1cccc1	25.7
COc1ccc2c(Cl)c(C(=O)N/N=C3\CCCC(=O)C3)sc2c1	-9.05
CCOC(=O)C1CCCN(C(=O)c2cc(-c3ccc(F)cc3)nc3ccccc23)C1 (stereo not drawn)	-33.8
O=C(C1CC(=O)N(c2ccc(F)cc2)C1)N1CCCCC1 (stereo not drawn)	-0.378
O=C(NCCO)c1nc(C(=O)c2ccccc2)c2ccccc2n1	15.9
CCOC(=O)c1c(NC(=O)CSc2nncn2C)sc(C)c1C	-4.02
Cc1ccc(-c2noc(Cn3cc(S(=O)(=O)N4CCCC4)ccc3=O)n2)cc1	8.62
Cc1ccc(OCCCCN2CCCC(C)C2)c([N+](=O)[O-])c1.O=C(O)C(=O)O (stereo not drawn)	-69
C(=N\Nc1nncc2ccccc12)/c1ccccc1	1.52
O=C(CSc1nnc2c(n1)[nH]c1ccc(F)cc12)N1CCOCC1	5.63
CN(C)CCNc1ncnc2sc(-c3ccccc3)cc12	-21.1
COc1ccc(COC(=O)C2CC(=O)N(Cc3ccccc3)C2)cc1 (stereo not drawn)	-34.1
CCOc1ccc2nc(NC(=O)CN3CCN(C)CC3)sc2c1	-15.7
CCC(=O)N1N=C(c2ccc(NS(=O)(=O)CC)cc2)CC1c1ccc(C)cc1 (stereo not drawn)	-14.1
Cc1nc(N2CCN(C(=O)c3ccco3)CC2)c2oc3ccccc3c2n1.Cl	-54.8
CC1C(=O)C(C)C(c2ccc([N+](=O)[O-])cc2)NC1c1ccc([N+](=O)[O-])cc1 (stereo not drawn)	-46
Cc1nc([N+](=O)[O-])c(NCCO)n1Cc1ccccc1	8.23
COc1ccc(-c2csc(N(CCCN(C)C)C(=O)c3ccccc3Cl)n2)cc1.Cl	-67.3
CCCCc1c(O)nc(SCC(=O)N2CCOCC2)n(-c2ccccc2OC)c1=O	7.27
O=C(Nc1ccccc1N1CCOCC1)c1cccnc1	15
COCCN1CCN(C(=O)c2ccc3c(c2)S(=O)(=O)c2ccccc2C3=O)CC1	-1.17
